SMN2 splice enh: SMN2 splice variant enhancement; Potency, µM (highest dose often 46.1 µM), hits mostly activators; 210,000 tested, 2.8% active; HEK293 SMN2-luciferase splicing reporter, luminescence, 30-36 h; AID 1458; also: nearly all actives have a fitted effect of over 55% in size
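HEK293 cells carry an SMN2 minigene-luciferase reporter in which exon 7 inclusion puts luciferase in frame. Cells were seeded at 2000 cells/well, attached for 10-12 hours, then exposed to compounds for 30-36 hours at 37C before ONE-Glo luminescence.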
FLuc counter: inhibits or activates purified firefly luciferase, miR-21 counter-screen; P08659; AID 588342; Potency, µM (top dose mostly 57.5 µM), usual class: inhibitors; purified FLuc, Km substrates, luminescence inhibition; 360,000 tested, 6.9% active; also: nearly all actives have a fitted effect of over 55% in size
Target sequence (P08659 whole entry, looked up): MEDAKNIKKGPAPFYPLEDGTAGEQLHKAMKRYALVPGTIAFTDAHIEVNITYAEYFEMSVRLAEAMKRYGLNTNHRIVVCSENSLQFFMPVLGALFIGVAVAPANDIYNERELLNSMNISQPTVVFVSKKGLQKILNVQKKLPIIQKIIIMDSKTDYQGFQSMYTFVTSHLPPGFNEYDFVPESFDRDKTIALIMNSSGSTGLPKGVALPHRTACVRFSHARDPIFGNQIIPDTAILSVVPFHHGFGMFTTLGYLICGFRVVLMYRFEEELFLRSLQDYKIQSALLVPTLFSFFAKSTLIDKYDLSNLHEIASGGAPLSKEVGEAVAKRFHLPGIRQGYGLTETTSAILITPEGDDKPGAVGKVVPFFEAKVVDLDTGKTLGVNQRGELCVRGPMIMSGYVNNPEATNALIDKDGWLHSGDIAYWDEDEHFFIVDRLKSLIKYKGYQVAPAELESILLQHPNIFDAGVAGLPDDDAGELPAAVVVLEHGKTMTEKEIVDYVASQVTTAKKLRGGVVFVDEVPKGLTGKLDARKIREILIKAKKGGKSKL
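Purified P. pyralis luciferase, 10 nM final, with Km-level 10 uM D-luciferin and 10 uM ATP in 50 mM Tris acetate pH 7.5, 10 mM Mg acetate, 0.01% Tween-20, 0.05% BSA; 6-point qHTS titration about 60 µM downward; luminescence read.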
Luc counter: blocks Kinase-Glo luciferase, a counter-screen artifact. 200,000 tested, 0.28% active. Potency, µM (top dose mostly 38.3 µM), actives largely listed as inhibitors. Q27757. Kinase-Glo luciferase, ATP luminescence, 8 min. AID 1379; also: nearly all actives have a fitted effect of over 60% in size
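Substrate mix (final 50 mM imidazole pH 7.2, 50 mM KCl, 7 mM MgCl2, 10 uM ATP, 0.01% Tween 20, 0.05% BSA) plus pin-tool compound, then Kinase-Glo detection mix; 8 min ambient, luminescence read.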
NPC1 promoter act: activates the NPC1 promoter; Huh7 NPC1 promoter luciferase reporter, 24 h; Potency, µM (series often up to 9.22 µM), usual class: activators; 320,000 tested, 2.4% active; also: nearly all actives have a fitted effect of over 60% in size
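Readout is luciferase luminescence, reflecting NPC1 promoter activation in stably transfected Huh7 cells after 24 h compound exposure at 37 °C in reduced-serum medium with 10% FBS.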
ELG1 genotox: induces genotoxicity in HEK293T cells with luciferase-tagged ELG1; Potency, µM (highest dose often 46 µM), usual class: activators; 330,000 tested, 1.3% active; HEK293T ELG1-luciferase reporter, luminescence, 16 h; also: nearly all actives have a fitted effect of over 60% in size
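Cells (2,000/well) expressing the ELG1-luciferase fusion are dosed by pin tool and kept 16 hr at 37 °C, 5% CO2. Signal comes from ONE-Glo luciferase reagent after 30 min at room temperature.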
Rab9 promoter act: activators of Rab9 promoter; Huh7 Rab9 promoter-luciferase reporter, luminescence, 24 h; Potency, µM (highest dose often 9.22 µM), most hits filed as activators; 320,000 tested, 2.8% active; AID 485297; also: nearly all actives have a fitted effect of over 60% in size
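Steps: seed 1500 Huh7 Rab9-luc cells per well, rest 2 h at 37 °C; add compound in DMSO; incubate 24 h; add luciferase reagent, 10 min ambient; read luminescence.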
Of the large screens only hits and unclear results are named; the others gave an inactive call. In the library only some 7.4% were active in any assay of this set; here they are far more common. Calls follow the shape of the dose curve; as a rule, active = well fitted curve in the direction sought with a large enough effect; inconclusive = small, poorly fitted or top-dose-only effect, or another doubt; inactive = no such curve, though single readings can be large; an effect the other way counts as inactive or inconclusive.

COc1ccc(-n2nnc3c(SCC(=O)NCc4ccco4)ncnc32)cc1	FLuc counter 9.5µM
COC(=O)C1=C(C(=O)OC)[C@@H]2N(C)c3ccc(OC)cc3[C@@]23C[C@@H](C(=O)OC)N(S(=O)(=O)c2ccc(C)cc2)C3=N1	none (no result: FLuc counter, NPC1 promoter act, ELG1 genotox, Rab9 promoter act)
O=C(N/N=C/c1cccnc1)c1ccc2c(c1)OCO2	FLuc counter 8.5µM, NPC1 promoter act inconclusive, ELG1 genotox inconclusive, Rab9 promoter act inconclusive (no result: SMN2 splice enh, Luc counter)
COc1ccc(Oc2ncc3ncc(=O)n(C[C@H]4CCCO4)c3n2)cc1	none (no result: FLuc counter, NPC1 promoter act, ELG1 genotox, Rab9 promoter act)
O=C(NCc1ccccn1)Nc1ccccc1Cl	ELG1 genotox inconclusive (no result: SMN2 splice enh, Luc counter)
Cc1ccc(OCC(=O)Nc2ccc(NC(=O)c3ccco3)cc2)c(C)c1	none (no result: SMN2 splice enh, Luc counter)
Cc1ccc(/C(N)=N/OC(=O)COc2ccccc2Cl)cc1	FLuc counter 19µM, ELG1 genotox 23µM
CCCOC(=O)CSc1nnc2ccc3ccccc3n12	FLuc counter 9.5µM (no result: SMN2 splice enh, Luc counter, NPC1 promoter act, ELG1 genotox, Rab9 promoter act)
CC(C)(C[C@@]1(C)NC(=O)NC1=O)OCc1ccccc1	none (no result: FLuc counter, NPC1 promoter act, ELG1 genotox, Rab9 promoter act)
Cc1ccc(NC(=O)c2ccccc2OCC(=O)Nc2ccccc2F)cc1S(=O)(=O)N(C)C	FLuc counter 7.57µM (no result: SMN2 splice enh, Luc counter)
C/C(=N\OC(=O)c1cccc(Cl)c1)c1sc(C)nc1C	FLuc counter 6.75µM (no result: SMN2 splice enh)
O=C(NNC1=NCCCCC1)Nc1cccc(Cl)c1	SMN2 splice enh 22µM, FLuc counter 17µM, NPC1 promoter act inconclusive, Rab9 promoter act 1.1µM
NC(=S)N/N=C/c1ccccc1OC(=O)c1cc2ccccc2oc1=O	FLuc counter 21µM (no result: SMN2 splice enh, Luc counter)
c1ccc(-c2cc(N3CCCCC3)ncn2)cc1	SMN2 splice enh 10µM, FLuc counter 11µM, NPC1 promoter act inconclusive, ELG1 genotox 15µM, Rab9 promoter act 2.8µM
Oc1cccc(/C=N/Nc2nn3cnnc3c3ccccc23)c1	FLuc counter 8.5µM (no result: SMN2 splice enh, Luc counter)
CN(C)c1ccc(CNC(=O)CN2C(=O)CCn3nc(-c4cn(C)c5ccccc45)cc32)cc1	none (no result: SMN2 splice enh, Luc counter, NPC1 promoter act, ELG1 genotox, Rab9 promoter act)
CN(Cc1ccccc1)c1ccc2cc(S(=O)(=O)N3CCCCC3)ccc2n1	none (no result: SMN2 splice enh, Luc counter, NPC1 promoter act, ELG1 genotox, Rab9 promoter act)
CC(C)OC(=O)c1c(NC(=O)c2cc3nc(-c4ccccc4)cc(C(F)(F)F)n3n2)sc2c1CCCC2	none (no result: SMN2 splice enh, Luc counter, NPC1 promoter act, ELG1 genotox, Rab9 promoter act)
O=C(O)c1ccc(S(=O)(=O)N=Nc2c(O)[nH]c3ccccc23)cc1	none (no result: FLuc counter, NPC1 promoter act, ELG1 genotox, Rab9 promoter act)
COc1ccc(/C(N)=N/OC(=O)CSc2ccccc2)cc1	FLuc counter 4.8µM, NPC1 promoter act inconclusive, ELG1 genotox inconclusive, Rab9 promoter act 3.2µM
COc1ccc(S(=O)(=O)N2CCN(Cc3nc4ccc(C)cc4o3)CC2)cc1OC	none (no result: SMN2 splice enh, Luc counter, NPC1 promoter act, ELG1 genotox, Rab9 promoter act)
O=C(NCc1ccccc1)C(=O)Nc1cccc(C(=O)O)c1	FLuc counter 0.67µM, NPC1 promoter act 0.089µM, Rab9 promoter act 0.32µM (no result: SMN2 splice enh, Luc counter)
C/C(CC(=O)Nc1cc(C)ccn1)=N\NC(=O)COc1cccc(C)c1	FLuc counter 13.5µM
O[C@@H]1[C@@H](OCc2ccccc2)OC[C@H](O)[C@@H]1O	none (no result: FLuc counter, NPC1 promoter act, ELG1 genotox, Rab9 promoter act)
Cc1nc2sc(-c3ccccc3)nn2c(=O)c1Br	SMN2 splice enh 5.6µM, FLuc counter 8.5µM, Luc counter inconclusive, NPC1 promoter act 3.2µM, ELG1 genotox inconclusive, Rab9 promoter act 2.2µM
Cc1cc2ccccn2c1C(=O)Nc1ccccc1	SMN2 splice enh inconclusive, FLuc counter 11µM, ELG1 genotox inconclusive, Rab9 promoter act inconclusive
Cc1cccc(N=Nc2c(N)n[nH]c2N)c1	FLuc counter inconclusive (no result: SMN2 splice enh, Luc counter)
O=c1oc(CCCO)cc2ccc(C#Cc3ccsc3)cc12	FLuc counter inconclusive, NPC1 promoter act inconclusive (no result: SMN2 splice enh, Luc counter)
C/C(=N\Nc1ccc(Cl)c(C(=O)O)c1)c1cc2ccccc2o1	FLuc counter 27µM, ELG1 genotox inconclusive, Rab9 promoter act inconclusive
COc1ccc(C(=O)NC(=O)Nc2cc(C)ccn2)cc1	FLuc counter 0.19µM, NPC1 promoter act 0.79µM, ELG1 genotox inconclusive, Rab9 promoter act 0.79µM (no result: SMN2 splice enh, Luc counter)

From PubChem
